The term inhibition denotes the change of the read-out against control, counted positive when it falls.

The structures appear in SMILES notation. Activity calls are given as the source filed them.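 The calls were made as follows: active = inhibition of the reporter signal at or above 50%; inactive = inhibition below 50%.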

Drawing on PubChem BioAssay, this text covers inhibition for 40 compounds.

This assay can be described thus: inhibitors of poly I:C-induced TLR3 signaling, primary screen, cell-based, poly I:C stimulus, luciferase, 10K MLSCN set (AID 602277). The conditions noted are these: HEK293-TLR3 RL24 IRF3 luciferase reporter, at 10 µM, hits give high values. On the technique in general: A reporter such as luciferase makes a cellular process visible.
Regarding `CCOC(=O)Cn1ncc(-c2ccccc2)c1N`, the inhibition is -27.5% (inactive).
The result for `O=C(NCC(c1cccnc1)N1CCN(c2ccc(F)cc2)CC1)OCc1ccccc1` (stereo not given) reads 1.38% (inactive).
Then `O=C(c1ccc(Cl)cc1)N1CCCOC1`, with 18.6% (inactive).
Then `Cc1ccc(S(=O)(=O)C2(C(=O)Nc3cccnc3)CC2)cc1`, with 28.7% (inactive).
As to `Cc1[nH]nc(N=CC2=C(O)CC(C)(C)CC2=O)c1-c1ccc(Cl)cc1`, the inhibition was -25.9% (inactive).
The result for `CC(C)(C)c1ccc2c(c1)OCC(C(=O)O)O2` (stereo not given) reads 4.32% (inactive).
Then `Cn1c(=O)[nH]c(=O)c2c1nc(NCCCn1ccnc1)n2Cc1ccccc1`, with -6.06% (inactive); and `CCOC(=O)C(NC(=O)CC)(Nc1ccc(S(=O)(=O)Nc2onc(C)c2C)cc1)C(F)(F)F` (stereo not given), with 14.1% (inactive).
On to `CCOc1ccc(S(=O)(=O)Nc2ccc(Cl)cn2)c(C)c1C`, for which the inhibition is 26.8% (inactive).
Then `O=C(OCC#CCSc1nnc(-c2ccncc2)o1)c1cccs1`, with 24.8% (inactive).
The result for `O=P(O)(O)C(O)C(F)(F)C(F)(F)C(F)(F)C(F)F` (stereo not given) reads 17.5% (inactive).
The result for `COc1ccc(-c2nnc(SCC(=O)Nc3cc(C)on3)n2C)cc1OC` reads 25% (inactive).
As for `Cc1c(C#N)c(N)c(C(=O)c2ccccc2)n1Cc1ccccc1`, the inhibition was 0.155% (inactive).
The result for `CCC(C)NCC(O)COCc1ccc(Cl)cc1` (stereo not given) reads 20.9% (inactive); that for `CC(=O)N1CCc2cc(S(=O)(=O)CCC(=O)Nc3cccc(F)c3)ccc21`, 19.1% (inactive).
Then `O=c1c2[nH]c3cccc(Cl)c3c2ncn1CCN1CCCCC1`, with 27.2% (inactive); and `O=C(Nc1cccc2ccccc12)c1ccc(Br)o1`, with 19.8% (inactive).
Then `CN(C)S(=O)(=O)c1ccc(C(=O)N2CCCC2c2nc3ccccc3s2)cc1` (stereo not given), with -7.19% (inactive); and `CSc1ccccc1NC(=O)C1CCCO1` (stereo not given), with -1.95% (inactive); and `C=CCn1c(=O)c2ccccc2n2c(SC(C)C(=O)Nc3nc(-c4ccccc4)cs3)nnc12` (stereo not given), with 34.2% (inactive).
As for `CC1Cc2ccccc2N1C(=O)CSc1nc2ccccc2n1CC(=O)N1CCOCC1` (stereo not given), the inhibition was 2% (inactive).
The result for `COc1ccccc1C(=O)NC(C)C(c1cccs1)N1CCN(C)CC1` (stereo not given) reads -8.87% (inactive); that for `CCn1cc(C(=O)NCCCOC)c(=O)c2cc(S(=O)(=O)N(C)C)ccc21`, 31.3% (inactive); that for `Cc1cc(N2C(=O)C(O)=C(C(=O)c3ccc(C)o3)C2c2cccs2)no1` (stereo not given), -26.2% (inactive).
In the case of `Cc1ccc(CNC(=O)C2CC(=O)OC23CCCC3)c(C)c1` (stereo not given), the inhibition is 20.9% (inactive).
The result for `CCSc1nc2ccccc2n1CCC(=O)O` reads 18.3% (inactive).
The result for `COc1ccc(-c2nc(CS(=O)CC(=O)N3CCCC3)c(C)o2)cc1` (stereo not given) reads 5.74% (inactive); that for `COc1ccc2c(c1)CCc1cc(C(=O)N3CCN(c4ccc(N5CCOCC5)nn4)CC3)sc1-2`, -42.5% (inactive); that for `COC(=O)c1ccc(Oc2nc(NC(C)C)nc(N(C)C)n2)cc1`, 15.7% (inactive).
The result for `COc1ccc(N(CC(=O)N2CCCCC2)S(=O)(=O)c2ccccc2)c(OC)c1` reads 26.9% (inactive).
For the compound `O=c1cc(CSc2nnnn2-c2ccccc2)nc2scc(-c3ccccc3)n12`, the inhibition is 12% (inactive).
Then `O=C1CCCc2c1nn(-c1ccccc1)[n+]2[O-]`, with 5.41% (inactive).
Then `Nc1nc(Nc2ccc(Cl)cc2Cl)nc(C(F)(F)F)n1`, with -84.9% (inactive).
Then `Cn1c(=O)c2c(nc(NCc3ccco3)n2C/C=C/c2ccccc2)n(C)c1=O`, with 18.9% (inactive).
Consider `Cn1c(=O)[nH]c(=O)c2c1nc(N1CCc3ccccc3C1)n2CCSc1nc2ccccc2s1`, for which the inhibition was 23% (inactive).
Then `COC(=O)c1oc2ccc(Br)cc2c1NC(C)=O`, with 30.7% (inactive); and `COc1cc(NC(=O)CC(C)C)ccc1NC(=O)c1ccco1`, with -135% (inactive); and `CCOC(=O)N1CCC(NC(=O)C2CCC(Cn3c(=O)[nH]c4ccccc4c3=O)CC2)CC1` (stereo not given), with 20.6% (inactive).
The result for `Cc1cc(C(F)F)n2nc(C(=O)Nc3ccc(S(=O)(=O)N4CCCCCC4)cc3)nc2n1` reads 22.1% (inactive); that for `O=C(NCCN1CCOCC1)C1CCC(=O)N1Cc1ccccc1Cl` (stereo not given), 21% (inactive).
